According to the supplement of paper PMC11732987, “Enantioselective OTUD7B fragment discovery through chemoproteomics screening and high-throughput optimisation” (Communications Chemistry, 2025):

Experiments:
Assay in all cases: log2 ratio of Biotin-Ahx-Ub-VS probe labelling (fragment/DMSO); higher = less target engagement (more negative = stronger competition), active = hit call of the paper (q ≤ 0.05, log2 ratio ≤ -1)
Details in all cases: compound concentration: 200 uM; treatment time: 3 h
OTUD6B = molecular target: T1, OTUD6B (UniProt Q8N6M0)
T1 sequence (whole entry): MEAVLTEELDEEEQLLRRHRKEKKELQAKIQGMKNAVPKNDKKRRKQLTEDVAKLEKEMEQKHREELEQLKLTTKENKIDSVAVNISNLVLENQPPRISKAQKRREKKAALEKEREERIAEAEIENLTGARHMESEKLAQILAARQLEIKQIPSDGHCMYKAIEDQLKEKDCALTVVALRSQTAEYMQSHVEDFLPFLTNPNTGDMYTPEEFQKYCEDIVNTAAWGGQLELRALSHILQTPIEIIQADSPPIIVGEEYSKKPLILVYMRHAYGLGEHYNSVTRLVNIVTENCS
How it was run: (§1)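 Labelling with Biotin-Ahx-Ub-VS (0.5 µM final, 1 h) followed a 3 h triplicate treatment of HEK293T lysate (495 µg per sample, Tris/CHAPS/IGEPAL buffer with protease inhibitors) with fragment at 200 µM or vehicle. Labelled DUBs were NeutrAvidin-enriched, digested with LysC and trypsin, and run by diaPASEF LC-MS/MS. The values, average log2 fragment/vehicle ratios by unpaired t-test, come from global-median-normalised Spectronaut label-free quantities. Proteins with ≥2 unique peptides were used.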

OTUD7B = molecular target: T2, OTUD7B (UniProt Q6GQQ9)
T2 sequence (whole entry): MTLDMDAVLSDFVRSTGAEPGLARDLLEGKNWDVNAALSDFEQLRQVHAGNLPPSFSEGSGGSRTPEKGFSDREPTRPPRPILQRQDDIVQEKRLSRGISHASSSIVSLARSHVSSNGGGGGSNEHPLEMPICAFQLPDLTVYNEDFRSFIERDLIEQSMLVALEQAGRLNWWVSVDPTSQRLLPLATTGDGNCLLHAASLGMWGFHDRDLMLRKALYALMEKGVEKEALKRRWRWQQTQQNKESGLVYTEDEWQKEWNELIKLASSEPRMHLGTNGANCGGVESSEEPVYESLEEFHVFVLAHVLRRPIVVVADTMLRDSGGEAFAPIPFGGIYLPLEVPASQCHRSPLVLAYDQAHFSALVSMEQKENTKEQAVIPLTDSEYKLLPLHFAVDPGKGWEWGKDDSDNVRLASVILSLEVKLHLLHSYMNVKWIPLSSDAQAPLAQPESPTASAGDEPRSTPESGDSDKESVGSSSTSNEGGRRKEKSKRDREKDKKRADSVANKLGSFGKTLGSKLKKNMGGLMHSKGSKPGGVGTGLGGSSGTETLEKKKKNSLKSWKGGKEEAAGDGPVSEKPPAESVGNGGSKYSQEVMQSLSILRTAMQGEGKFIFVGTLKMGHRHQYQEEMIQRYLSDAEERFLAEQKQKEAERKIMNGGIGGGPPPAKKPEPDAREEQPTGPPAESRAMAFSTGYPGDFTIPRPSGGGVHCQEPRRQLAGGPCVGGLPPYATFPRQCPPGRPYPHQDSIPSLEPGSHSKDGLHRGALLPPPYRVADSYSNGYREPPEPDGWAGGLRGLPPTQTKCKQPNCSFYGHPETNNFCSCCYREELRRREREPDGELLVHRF
How it was run: as §1

PRPF8 = PRPF8 (UniProt Q6P2Q9)
How it was run: as §1

PSMD7 = molecular target: T3, PSMD7 (UniProt P51665)
T3 sequence (whole entry): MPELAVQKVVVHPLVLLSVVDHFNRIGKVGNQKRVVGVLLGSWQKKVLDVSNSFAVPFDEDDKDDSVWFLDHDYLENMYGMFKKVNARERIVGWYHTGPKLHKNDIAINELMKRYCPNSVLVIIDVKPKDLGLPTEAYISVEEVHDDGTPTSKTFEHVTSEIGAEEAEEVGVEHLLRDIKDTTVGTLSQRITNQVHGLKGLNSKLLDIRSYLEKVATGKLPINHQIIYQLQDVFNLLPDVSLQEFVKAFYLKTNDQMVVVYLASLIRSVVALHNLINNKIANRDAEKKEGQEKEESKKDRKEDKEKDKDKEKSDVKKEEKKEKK
How it was run: as §1

UCHL1 = UCHL1 (UniProt P09936)
UCHL1, sequence (P09936 whole entry, looked up): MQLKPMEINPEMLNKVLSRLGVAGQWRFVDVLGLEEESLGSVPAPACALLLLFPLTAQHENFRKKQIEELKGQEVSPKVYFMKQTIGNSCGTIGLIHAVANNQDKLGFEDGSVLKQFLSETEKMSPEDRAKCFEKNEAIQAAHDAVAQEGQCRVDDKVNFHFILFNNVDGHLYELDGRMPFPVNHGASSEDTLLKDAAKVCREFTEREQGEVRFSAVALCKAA
How it was run: as §1

UCHL3 = molecular target: T4, UCHL3 (UniProt P15374)
T4 sequence (whole entry): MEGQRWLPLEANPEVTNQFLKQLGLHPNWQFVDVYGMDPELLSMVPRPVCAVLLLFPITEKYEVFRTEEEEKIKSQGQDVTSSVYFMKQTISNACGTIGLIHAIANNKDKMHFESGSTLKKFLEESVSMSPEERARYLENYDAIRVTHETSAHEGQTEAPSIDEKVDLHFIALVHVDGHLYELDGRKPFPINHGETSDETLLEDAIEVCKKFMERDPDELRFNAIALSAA
How it was run: as §1

UCHL5 = molecular target: T5, UCHL5 (UniProt Q9Y5K5)
T5 sequence (whole entry): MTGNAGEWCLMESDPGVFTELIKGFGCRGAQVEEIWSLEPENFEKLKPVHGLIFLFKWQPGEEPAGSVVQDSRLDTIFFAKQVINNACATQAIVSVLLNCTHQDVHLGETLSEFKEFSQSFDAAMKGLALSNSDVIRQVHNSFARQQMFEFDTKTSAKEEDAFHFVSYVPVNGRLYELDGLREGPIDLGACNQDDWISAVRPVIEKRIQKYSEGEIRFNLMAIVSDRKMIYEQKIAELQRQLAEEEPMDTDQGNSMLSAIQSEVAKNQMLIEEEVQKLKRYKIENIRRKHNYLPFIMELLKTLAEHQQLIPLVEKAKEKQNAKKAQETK
How it was run: as §1

USP10 = USP10 (UniProt Q14694)
USP10, sequence (Q14694 whole entry): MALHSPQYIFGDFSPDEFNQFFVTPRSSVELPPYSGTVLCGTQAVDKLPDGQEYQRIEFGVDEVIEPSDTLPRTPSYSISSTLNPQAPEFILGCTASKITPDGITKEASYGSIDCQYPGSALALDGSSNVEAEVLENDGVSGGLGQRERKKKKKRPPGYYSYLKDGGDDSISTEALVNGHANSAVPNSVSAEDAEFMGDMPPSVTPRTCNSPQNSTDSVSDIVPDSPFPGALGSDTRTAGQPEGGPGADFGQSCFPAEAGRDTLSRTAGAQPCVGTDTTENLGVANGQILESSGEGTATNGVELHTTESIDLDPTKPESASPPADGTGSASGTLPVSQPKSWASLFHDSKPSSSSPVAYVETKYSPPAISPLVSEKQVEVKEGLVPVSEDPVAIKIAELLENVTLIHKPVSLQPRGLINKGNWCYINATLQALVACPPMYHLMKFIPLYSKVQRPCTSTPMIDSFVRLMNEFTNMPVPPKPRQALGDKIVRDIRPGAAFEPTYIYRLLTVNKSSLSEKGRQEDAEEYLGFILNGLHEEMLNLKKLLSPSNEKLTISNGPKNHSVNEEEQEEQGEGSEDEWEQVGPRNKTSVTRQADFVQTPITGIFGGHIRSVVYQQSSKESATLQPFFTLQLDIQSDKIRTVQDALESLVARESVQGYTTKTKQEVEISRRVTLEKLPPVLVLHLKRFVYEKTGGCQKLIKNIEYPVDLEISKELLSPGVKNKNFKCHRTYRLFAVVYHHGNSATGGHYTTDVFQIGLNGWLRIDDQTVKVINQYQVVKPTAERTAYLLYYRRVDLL
How it was run: as §1

USP15 = molecular target: T6, USP15 (UniProt Q9Y4E8)
T6 sequence (whole entry): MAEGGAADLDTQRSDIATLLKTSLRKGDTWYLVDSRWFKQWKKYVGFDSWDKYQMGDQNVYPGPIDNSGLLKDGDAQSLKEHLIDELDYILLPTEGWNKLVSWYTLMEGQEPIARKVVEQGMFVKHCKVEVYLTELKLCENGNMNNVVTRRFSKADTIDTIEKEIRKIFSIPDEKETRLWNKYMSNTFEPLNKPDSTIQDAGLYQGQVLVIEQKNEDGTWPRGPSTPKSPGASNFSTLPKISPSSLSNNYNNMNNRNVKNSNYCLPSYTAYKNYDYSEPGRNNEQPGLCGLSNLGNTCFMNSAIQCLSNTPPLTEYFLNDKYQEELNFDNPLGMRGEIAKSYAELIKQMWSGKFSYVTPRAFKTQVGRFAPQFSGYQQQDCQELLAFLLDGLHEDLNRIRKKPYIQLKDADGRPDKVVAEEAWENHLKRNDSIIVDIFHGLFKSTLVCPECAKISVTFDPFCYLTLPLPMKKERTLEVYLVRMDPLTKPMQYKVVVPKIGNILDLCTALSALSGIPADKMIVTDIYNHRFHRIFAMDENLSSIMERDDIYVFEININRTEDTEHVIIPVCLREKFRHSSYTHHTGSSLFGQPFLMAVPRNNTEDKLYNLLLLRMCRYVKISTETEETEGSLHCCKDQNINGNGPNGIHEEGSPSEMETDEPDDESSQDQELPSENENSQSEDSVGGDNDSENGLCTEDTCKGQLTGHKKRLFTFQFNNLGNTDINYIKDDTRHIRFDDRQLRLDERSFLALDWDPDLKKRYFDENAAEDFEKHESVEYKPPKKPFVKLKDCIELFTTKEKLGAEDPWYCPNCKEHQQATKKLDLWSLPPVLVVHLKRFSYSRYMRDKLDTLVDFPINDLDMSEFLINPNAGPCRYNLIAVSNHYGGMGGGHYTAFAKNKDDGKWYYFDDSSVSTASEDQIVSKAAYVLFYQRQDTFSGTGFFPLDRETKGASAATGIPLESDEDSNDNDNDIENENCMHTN
How it was run: as §1

Measured: log2 ratio of Biotin-Ahx-Ub-VS probe labelling

O=C(CCl)Nc1cccc(C(=O)N2CCSCC2)c1
inactive: OTUD6B -0.0782 | OTUD7B -0.71 | PRPF8 -0.00865 | PSMD7 -0.0955 | UCHL1 -0.784 | UCHL3 0.0211 | UCHL5 -0.176 | USP10 -0.156 | USP15 -0.164
